SMILES strings stand for the structures. About 79,000 compounds went through this panel and 15% of them were active in at least one assay; those are over-represented in the sample as a whole. Unmarked numbers belong to inactive results. Cut-off read from the data, not from the text of the source: active = growth inhibition above about 70%; inactive = the rest.

The nature of the experiment: NCI Yeast Anticancer Drug Screen. Data for the sgs1 mgt1 strain (AID 161).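 Note: 0% = growth of cultures given vehicle only.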 The conditions noted are these: S. cerevisiae sgs1 mgt1 strain, at 50.0 µM, active compounds read high. A digest of the protocol:
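Inhibition of yeast growth, normalised to vehicle-treated controls, is reported for a strain bearing genetic alterations in DNA damage repair.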
`CCOC(=O)CCc1c[nH]c2ccccc12`: the growth inhibition is -9.9%.

Regarding `CC(=O)Nc1nc(C)c(CC/C=C/c2ccc([N+](=O)[O-])cc2)c(=O)[nH]1`, the growth inhibition is -3.8%. `C=C1C(=O)OC2C=C(C)C3C(OC(=O)c4ccccc4)CC(C)(O)C3CC12` (stereo not given): the growth inhibition is 3.05%. Under `CCOc1nc(N)nc(C)c1N=Nc1ccc(O)cc1` stands 0.85%; under `Nc1ccc(C(=O)N/C(=C\c2cccc([N+](=O)[O-])c2)c2nc3ccc(Cl)cc3[nH]2)cc1`, -25.3%. Next, `O=C1c2ccccc2C(=O)N1/N=C\c1ccc(O)cc1`: 7.6%. `CCOc1ccc(C(=O)OC(C)C)cc1`: the growth inhibition was 1.9%. For the compound `CC1=NN(c2ccccc2)C(=O)C1=C1SCCCS1`, the growth inhibition was 10.6%. With `Clc1ccc2c(c1)N(C1CCCN(Cc3ccccc3)C1)c1ccccc1S2` (stereo not given), the growth inhibition was 35.1%. Under `COc1ccc(C(CC(=O)c2ccccc2)C(=O)c2ccc3c(c2)OCO3)cc1` (stereo not given) stands -38.8%; under `O=C(OC(=O)c1ccc(Cl)cc1)c1ccc(Cl)cc1`, 5.45%.

For `CSC(=S)Nc1nc2ccc(Cl)cc2s1`, the growth inhibition was 15.3%. Under `CCOc1nc(OCC)c2cnn(C)c2n1` stands -3.55%; under `COc1ccc([N+](=O)[O-])c(OC)c1`, -30.9%; under `C/C(=N\NC(=O)c1ccncc1)c1ccc(Cl)cc1Cl`, 0.55%. Under `COc1cc(-c2ccccc2)c(OC)cc1CCl` stands 17.8%; under `CCOC(=O)C(=O)C(CCc1ccc2ccc3cccc4ccc1c2c34)C(=O)OCC` (stereo not given), 6.55%. In the case of `O=c1[nH]c2ccccc2nc1/C=C(\O)c1ccc([N+](=O)[O-])cc1`, the growth inhibition was -21.6%. Under `O=C(NCCO)c1ccc(Cl)cc1` stands -30.6%; under `Cc1cc(N=Nc2ccccc2)c2cccnc2c1N`, -7.5%. Next, `CCCCNC(=O)C(C)S(=O)(=O)c1ccc(C)cc1` (stereo not given): -17.3%. Turning to `Cc1ccc(C(=O)c2cc3c([nH]c4ccccc43)c(C)c2C(=O)O)cc1`, the growth inhibition is -5.1%. Under `CC(=O)N=Cc1ccccc1O` stands -50.2%; under `O=C(Nc1ccccc1)c1cccc(F)c1`, -6.25%. Next, `O=C(O)CNC(=O)CNC(=O)CNC(=O)CNC(=O)CNC(=O)OCc1ccccc1`: 15.2%.

For the compound `CCCCNC(=O)OCCN=c1c2ccccc2ccc2ccccc12`, the growth inhibition is -9.95%. Under `CCn1c(O)c(C=Nc2ccccc2)s/c1=N/Nc1nc(C)cs1` stands -25%; under `CCCCC(=O)N/N=C/c1c[nH]c2ccc(Br)cc12`, -9.1%. For `Cc1ccc(OCc2ccccc2)n[n+]1[O-]`, the growth inhibition was -10.8%.

As to `Cc1cc(C)n(-c2ccc(Cl)nn2)n1`, the growth inhibition is 4.35%.

As to `N/N=C/c1ccc2ccccc2n1`, the growth inhibition is -17.4%. Next, `COC(=O)CC(=O)/C(=C/C(C/C=C(\C(=O)CC(=O)OC)C(=O)OC)OC)C(=O)OC` (stereo not given): 8.9%; `CC1(C)C2CC=C(CCO)C1C2` (stereo not given): 2.05%; `CCCOC(C)OCCC#CCC(C)OC(=O)CC(Cl)(Cl)Cl` (stereo not given): 10.7%. Regarding `Cc1cc(=NO)cc(C)n1O`, the growth inhibition is 54.9%. Under `CC(=O)Nc1nc(C)c(CC/C=C/c2ccc([N+](=O)[O-])cc2)c(Cl)n1` stands 38%. Consider `COc1cc(/C=C2/C(=O)N(C(=O)c3ccc(Cl)cc3)N=C2C)cc(OC)c1OC`, for which the growth inhibition was 2.95%. Next, `CC(=O)NNc1nc(C)c(C(/C=C/c2ccc(/C=C/C(=N\NC(=O)c3ccncc3)c3sc(NNC(C)=O)nc3C)cc2)=N/NC(=O)c2ccncc2)s1`: -8.95%; `COC(=O)NC(C(F)(F)F)(C(F)(F)F)P1(=O)OCCCO1`: 26.3%; `CSc1ccc(C(=O)c2ccc(SC)cc2)cc1`: 16.2%.

For the origin of these results see PubChem BioAssay (NCI).
